Results reported in the supplement of paper PMC6555819.

Experiments:
Experiment in all cases: PBM binding z-score (relative to random genomic background probes); higher = stronger binding; sequences stand for … in GC…GCGATTGACAGCGTAGAATGAAGG
[1] = system: FXR:RXRa (NR concentration 270 nM, RXRa partner concentration 90 nM)
Method in brief: (§1)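 Binding buffer was PBS pH 7.4 with 2% milk, 0.02% Triton X-100, 1 mM DTT, 0.2 mg/mL BSA and 0.4 mg/ml salmon testes DNA. In it, ligand-free nuclear receptor dimers were incubated 1 h on custom Agilent 4×180K protein-binding microarrays carrying double-stranded probes. Antibodies against each partner (one per run) detected binding, and z-scores were calculated against random background probes after regression normalization of scanned fluorescence.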

[2] = system: LXRa:RXRa (NR concentration 270 nM, RXRa partner concentration 90 nM)
Method in brief: as §1

[3] = system: LXRa homodimer (NR concentration 270 nM)
Method in brief: as §1

[4] = system: LXRb:RXRa (NR concentration 270 nM, RXRa partner concentration 90 nM)
Method in brief: as §1

[5] = system: LXRb homodimer (NR concentration 270 nM)
Method in brief: as §1

[6] = system: PPARa:RXRa (NR concentration 270 nM, RXRa partner concentration 90 nM)
Method in brief: as §1

[7] = system: PPARg:RXRa (NR concentration 180 nM, RXRa partner concentration 90 nM)
Method in brief: as §1

[8] = system: PPARg:RXRa 270nM:90nM, anti-RXR (NR concentration 270 nM, RXRa partner concentration 90 nM)
Method in brief: as §1

[9] = system: PPARg:RXRa 30nM:10nM, anti-RXR (NR concentration 30 nM, RXRa partner concentration 10 nM)
Method in brief: as §1

[10] = system: PPARg:RXRa 90nM:30nM, anti-RXR (NR concentration 90 nM, RXRa partner concentration 30 nM)
Method in brief: as §1

[11] = system: PPARg:RXRa DBDmut IVT, anti-RXR (DBD mutation: RXRa K156A/R161A, NR concentration 270 nM, RXRa partner concentration 90 nM)
Method in brief: as §1

[12] = system: PPARg:RXRa IVT, anti-PPARg (NR concentration 270 nM, RXRa partner concentration 90 nM)
Method in brief: as §1

[13] = system: PPARg DBDmut:RXRa IVT, anti-PPARg (DBD mutation: PPARg1 K132A/R137A, NR concentration 270 nM, RXRa partner concentration 90 nM)
Method in brief: as §1

[14] = system: PPARg DBDmut IVT, anti-PPARg (DBD mutation: PPARg1 K132A/R137A, NR concentration 270 nM)
Method in brief: as §1

[15] = system: PPARg homodimer (NR concentration 180 nM)
Method in brief: as §1

[16] = system: PXR:RXRa (NR concentration 270 nM, RXRa partner concentration 90 nM)
Method in brief: as §1

[17] = system: PXR homodimer (NR concentration 270 nM)
Method in brief: as §1

[18] = system: RARa:RXR (NR concentration 270 nM, RXRa partner concentration 90 nM)
Method in brief: as §1

[19] = system: RARa homodimer (NR concentration 270 nM)
Method in brief: as §1

[20] = system: RARb:RXRa (NR concentration 270 nM, RXRa partner concentration 90 nM)
Method in brief: as §1

| Sequence | PBM binding z-score [1] | PBM binding z-score [2] | PBM binding z-score [3] | PBM binding z-score [4] | PBM binding z-score [5] | PBM binding z-score [6] | PBM binding z-score [7] | PBM binding z-score [8] | PBM binding z-score [9] | PBM binding z-score [10] | PBM binding z-score [11] | PBM binding z-score [12] | PBM binding z-score [13] | PBM binding z-score [14] | PBM binding z-score [15] | PBM binding z-score [16] | PBM binding z-score [17] | PBM binding z-score [18] | PBM binding z-score [19] | PBM binding z-score [20] |
| --- | --- | --- | --- | --- | --- | --- | --- | --- | --- | --- | --- | --- | --- | --- | --- | --- | --- | --- | --- | --- |
| CCTAGTGGGCCATTCAGAGGTCATTGATCATATG | 2.85 | 4.29 | 6.62 | 3.77 | 0.202 | 3.98 | 2.23 | 3.11 | 0.966 | 2.3 | 4.41 | 4.44 | 1.45 | 0.315 | 4.35 | 4.94 | 2.6 | 4.89 | 0.902 | 2.98 |
| GCTTGTAGATCAGGGTTAAGAAAGACTAAGCTAA | 0.433 | 0.899 | -0.568 | 0.723 | -0.466 | 1.55 | 0.746 | 1.1 | 0.497 | 0.871 | 0.93 | 0.657 | -0.0573 | -0.809 | 0.18 | 0.366 | -0.121 | 0.69 | -0.311 | 0.352 |
| ACTTACGGGTCAACGAGGTTATAGAACGCGTATA | 6.52 | 5.29 | 0.693 | 4.56 | 0.433 | 5.87 | 5.23 | 5.55 | 2.2 | 4.21 | 3.53 | 4.42 | 1.71 | 1.43 | 1.66 | 5.08 | 2.8 | 4.99 | 0.996 | 4.35 |
| CTCGAAAGGTCGGTTGAGGTGAGTAGACGGATAA | 2.24 | 1.85 | 0.0366 | 1.44 | -0.503 | 2.76 | 0.386 | 1.51 | 0.222 | 0.586 | -0.178 | 0.996 | -0.252 | -0.747 | 0.919 | 3.03 | 0.241 | 2.71 | -0.0972 | 3.11 |
| ATCTCTAGGTAACAAGTTGAGTGAAAGAGAGGAC | 0.601 | 0.354 | 0.274 | 0.114 | 0.76 | 0.677 | 1.25 | 1.76 | 0.856 | 1.6 | 3.42 | 2.71 | 1.43 | 1.04 | 0.666 | 0.294 | 0.569 | 0.445 | 1.29 | 0.64 |
| CCTTACGGGCCACTCCAGGTTATAGCATCGGAGT | 0.501 | 3.23 | 0.439 | -0.116 | -0.752 | -0.00696 | 0.417 | -0.281 | -0.409 | -0.41 | 0.503 | 0.46 | -1.12 | -0.87 | 0.232 | 0.0123 | 0.0587 | 0.0279 | 0.0434 | 0.496 |
| CGAACTAGGTCATGGACAGTGAATCTCCGCACGC | 3.63 | 2.28 | 0.076 | 1.46 | -0.358 | 4.61 | 7.41 | 6.4 | 3.88 | 6.02 | 8.13 | 8.2 | 2.01 | 1.53 | 1.69 | 1.36 | -0.279 | 2.43 | 0.353 | 3.61 |
| CCTATTGGGCCATTCAGAGGTCATTGATCATATG | 3 | 4.68 | 6.08 | 4.04 | 0.58 | 3.65 | 1.17 | 2.6 | 0.568 | 1.77 | 2.6 | 2.48 | 0.246 | 0.228 | 1.37 | 4.71 | 2.54 | 4.7 | 0.541 | 3.28 |
